Laboratory results taken from the antibiotic and cytotoxicity screens of Wong et al. (2023).
The whole screen tested about 39,000 compounds, of which about 3,300 (8.5%) were called active. The sample holds actives, similar compounds and a random draw of the others, so the mix is not that of the screen.

Each molecule was assayed on HepG2 (assay: cytotoxicity call (relative viability < 0.9)). Settings: 10 µM.
For CC(=O)Nc1ncc(CN2CCOCC2)s1, the cytotoxicity call was “inactive”.
With Cc1noc(C)c1S(=O)(=O)N(C)C[C@H]1OCCCC[C@H](C)Oc2ccc(NC(=O)Nc3ccc(C(F)(F)F)cc3)cc2C(=O)N([C@H](C)CO)C[C@H]1C the cytotoxicity call was “inactive”.
For COCCNC(=O)C[C@@H]1C[C@H]2c3cc(NC(=O)COC)ccc3O[C@H]2[C@@H](CO)O1, the cytotoxicity call was “inactive”.
Cc1noc(C)c1NC(=O)N(C)C[C@@H]1OCCCC[C@@H](C)Oc2ccc(NC(=O)Nc3ccc(F)cc3)cc2C(=O)N([C@H](C)CO)C[C@@H]1C was tested, and the cytotoxicity call was “inactive”.
In the case of Cc1cc(C(=O)NCc2cc3n(n2)CCN(S(C)(=O)=O)C3)nc(C)n1, the cytotoxicity call is reported as “inactive”.
For C[C@@H]1CN([C@@H](C)CO)C(=O)c2cc(NS(=O)(=O)c3ccc(Cl)cc3)ccc2O[C@@H]1CN(C)Cc1ccc(Oc2ccccc2)cc1, the cytotoxicity call was “active”.
With C[C@@H]1CCCCO[C@@H](CN(C)S(=O)(=O)c2cn(C)cn2)[C@H](C)CN([C@@H](C)CO)C(=O)c2cc(N(C)C)ccc2O1 the cytotoxicity call was “inactive”.
For C[C@H](CO)N1C[C@H](C)[C@H](CN(C)C(=O)Nc2ccccc2C(F)(F)F)OCc2ccccc2-c2c(n(C)c3ccccc23)C1=O, the cytotoxicity call was “inactive”.
In the case of C[C@@H]1CCCCO[C@@H](CN(C)C(=O)NC2CCCCC2)[C@@H](C)CN([C@@H](C)CO)C(=O)c2cc(NC(=O)Nc3ccc4c(c3)OCO4)ccc2O1, the cytotoxicity call is reported as “inactive”.
C[C@@H](NC(=O)[C@@H]1CCCC[C@H]1C(=O)O)c1ccccc1.C[C@@H](NC(=O)[C@H]1CCCC[C@H]1C(=O)O)c1ccccc1 was tested, and the cytotoxicity call was “inactive”.
COc1ccc(CN(C)C[C@H]2Oc3ccc(NC(=O)CCCCCC(=O)Nc4ccccc4N)cc3CC(=O)N([C@@H](C)CO)C[C@H]2C)cc1 was tested, and the cytotoxicity call was “active”.
C[C@@H](CO)N1C(=O)[C@@H]2[C@H]3C(=O)OCCC=C[C@H]3O[C@]23C=CCN(Cn2nnc4ccccc42)C(=O)[C@@H]13 was tested, and the cytotoxicity call was “inactive”.
In the case of C[C@H]1CN([C@@H](C)CO)C(=O)c2cc(NC(=O)Nc3ccc4c(c3)OCO4)ccc2O[C@H]1CN(C)Cc1ccc(Cl)c(Cl)c1, the cytotoxicity call is reported as “inactive”.
With Cc1ccc(S(=O)(=O)Nc2ccc3c(c2)C(=O)N([C@@H](C)CO)C[C@@H](C)[C@@H](CN(C)Cc2ccc(Cl)c(Cl)c2)O3)cc1 the cytotoxicity call was “active”.
Cc1noc(C)c1S(=O)(=O)Nc1ccc2c(c1)C(=O)N([C@H](C)CO)C[C@@H](C)[C@H](CN(C)S(=O)(=O)c1ccccc1)O2 was tested, and the cytotoxicity call was “inactive”.
C[C@@H]1CN([C@@H](C)CO)C(=O)c2cc(Br)cnc2O[C@H]1CN(C)C(=O)CCN1CCCCC1 was tested, and the cytotoxicity call was “inactive”.
In the case of C[C@@H]1CN([C@@H](C)CO)C(=O)Cc2cc(NC(=O)c3ccncc3)ccc2O[C@H]1CN(C)S(C)(=O)=O, the cytotoxicity call is reported as “inactive”.
For CC1(C)CCC2(C(=O)O)CCC3(C)C(=CCC4C5(C)CCC(O)C(C)(C)C5CCC43C)C2C1 (stereo not drawn), the cytotoxicity call was “inactive”.
COc1cccc(C#Cc2ccc3c(c2)O[C@H](CN(C)C(C)=O)[C@@H](C)CN([C@H](C)CO)S3(=O)=O)c1 was tested, and the cytotoxicity call was “inactive”.
For C[C@@H]1CN([C@H](C)CO)S(=O)(=O)c2ccc(C#Cc3cccc(F)c3)cc2O[C@@H]1CN(C)S(=O)(=O)c1cn(C)cn1, the cytotoxicity call was “inactive”.
For N#Cc1cnc2c(C(N)=O)cnn2c1N, the cytotoxicity call was “inactive”.
In the case of CO[C@H](CN(C)C(=O)C1CCOCC1)[C@@H](C)CN(C(=O)Nc1ccc(C(F)(F)F)cc1)[C@H](C)CO, the cytotoxicity call is reported as “inactive”.
In the case of C[C@H](CO)N1C[C@H](C)[C@H](CN(C)C(=O)Nc2cccc3ccccc23)Oc2c(NC(=O)Nc3ccc(F)cc3)cccc2C1=O, the cytotoxicity call is reported as “inactive”.
With COc1ccc(C(=O)c2ccccc2O)c(O)c1 the cytotoxicity call was “inactive”.
In the case of C[C@@H]1CN([C@H](C)CO)C(=O)c2cc(NC(=O)CCN3CCOCC3)ccc2O[C@H]1CN(C)CC1CCCCC1, the cytotoxicity call is reported as “inactive”.
In the case of C[C@H](CO)N1C[C@H](C)[C@H](CN(C)C(=O)Nc2ccc(F)cc2)Oc2c(NC(=O)Nc3ccc(C(F)(F)F)cc3)cccc2C1=O, the cytotoxicity call is reported as “active”.
CCO[C@H]1OC(C(=O)N2CCN(Cc3ccc4c(c3)OCO4)CC2)=C[C@@H](C)[C@@H]1CCCOC(=O)NCCCCCC(=O)NO was tested, and the cytotoxicity call was “inactive”.
For COc1cccc(CN(C)C[C@H]2OCc3ccccc3-c3c(n(C)c4ccccc34)C(=O)N([C@@H](C)CO)C[C@@H]2C)c1, the cytotoxicity call was “inactive”.
In the case of C[C@H]1CN([C@@H](C)CO)C(=O)Cc2cc(NC(=O)CCCN(C)C)ccc2O[C@@H]1CN(C)C(=O)NC1CCCCC1, the cytotoxicity call is reported as “inactive”.
Cc1ccc2nc(CN)cn2c1 was tested, and the cytotoxicity call was “inactive”.
COc1ccc(S(=O)(=O)N(C)C[C@@H]2OCCCC[C@@H](C)Oc3ccc(NS(C)(=O)=O)cc3C(=O)N([C@@H](C)CO)C[C@H]2C)cc1 was tested, and the cytotoxicity call was “inactive”.
With O=c1cn[nH]c(Nc2ccccc2)n1 the cytotoxicity call was “inactive”.
For C[C@@H]1CCCCO[C@H](CN(C)Cc2ccc3c(c2)OCO3)[C@H](C)CN([C@H](C)CO)C(=O)c2cc(NC(=O)Nc3cccc4ccccc34)ccc2O1, the cytotoxicity call was “inactive”.
With C[C@@H]1CCCCO[C@@H](CN(C)CC2CCCCC2)[C@H](C)CN([C@H](C)CO)C(=O)c2cc(NC(=O)Nc3cccc4ccccc34)ccc2O1 the cytotoxicity call was “active”.
C[C@@H]1CN([C@H](C)CO)C(=O)c2cc(NS(=O)(=O)c3ccccc3)ccc2O[C@@H]1CN(C)C(=O)Nc1cccc2ccccc12 was tested, and the cytotoxicity call was “active”.
With C[C@@H]1CN([C@H](C)CO)C(=O)c2cc(NC(=O)Nc3cccc4ccccc34)ccc2O[C@@H](C)CCCCO[C@@H]1CN(C)C(=O)C1CCCCC1 the cytotoxicity call was “inactive”.
Cc1ccc(S[C@]2(C(=O)NC3CC3)CC(=O)N(Cc3cc(C(F)(F)F)cc(C(F)(F)F)c3)[C@@H]2c2ccc(CO)cc2)cc1 was tested, and the cytotoxicity call was “inactive”.
C[C@@H]1CN([C@H](C)CO)C(=O)CCCn2nncc2CO[C@@H]1CN(C)S(=O)(=O)c1ccc(Cl)cc1 was tested, and the cytotoxicity call was “inactive”.
In the case of COc1ccc(NC(=O)Nc2ccc3c(c2)C(=O)N([C@@H](C)CO)C[C@@H](C)[C@H](CN(C)Cc2ccc(-c4ccccc4)cc2)O3)cc1, the cytotoxicity call is reported as “active”.
C[C@H](CO)N1C[C@H](C)[C@@H](CN(C)CC2CCCCC2)Oc2ccc(NC(=O)CCCCCC(=O)Nc3ccccc3N)cc2C1=O was tested, and the cytotoxicity call was “active”.
For CC(C)=CCCC(C)=CCCC(C)=CCCC(C)=CCCC(C)=CCCC(C)=CCCC(C)=CCCC(C)=CCCC(C)=CCO, the cytotoxicity call was “inactive”.
